Reference: PubChem BioAssay (NCI)
This is part of a sample that, as a whole, favours compounds with a hit. Of some 79,000 tested, about 15% had one in any assay. The source made the active and inactive calls. Cut-off read from the data, not from the text of the source: active = growth inhibition above about 70%; inactive = the rest.

What was measured:
[1] = NCI Yeast Anticancer Drug Screen. Data for the rad50 strain (AID 155);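 note: 0% = growth of vehicle-only cultures of the same strain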; conditions: S. cerevisiae rad50 strain growth inhibition; at 50.0 µM; hits give high values
Procedure, shortened: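 DNA repair mutant yeast, compound exposure, growth read-out; inhibition is taken relative to vehicle.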

[2] = NCI Yeast Anticancer Drug Screen. Data for the mec2-1 strain (AID 157); conditions: S. cerevisiae mec2-1 strain, at 50.0 µM, hits give high values
Procedure, shortened: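 mec2-1 yeast strain, carrying an alteration in DNA damage repair or cell cycle control, was exposed to compounds; growth inhibition was measured relative to vehicle-treated controls.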

[3] = NCI Yeast Anticancer Drug Screen. Data for the sgs1 mgt1 strain (AID 161);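 note: 0% = growth of cultures given vehicle only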; conditions: S. cerevisiae sgs1 mgt1 strain, at 50.0 µM, hits give high values
Procedure, shortened: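 Yeast cells carrying a defined DNA-repair defect were exposed to test compounds. Growth inhibition was measured relative to vehicle-treated controls.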

[4] = NCI Yeast Anticancer Drug Screen. Data for the cln2 rad14 strain (AID 165);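 note: 0% = growth equal to vehicle treated cultures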; conditions: S. cerevisiae cln2 rad14 strain, at 50.0 µM, hits give high values
Procedure, shortened: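 Yeast carrying cln2 and rad14 alterations (cell cycle control and DNA damage repair) were exposed to compounds. Growth inhibition was measured against vehicle-treated controls.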

[5] = NCI Yeast Anticancer Drug Screen. Data for the bub3 strain (AID 167); conditions: S. cerevisiae bub3 mutant strain, at 50.0 µM, hits give high values
Procedure, shortened: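 In this screen, a yeast mutant lacking normal mitotic checkpoint function is challenged with compound. Relative growth versus vehicle gives the inhibition value.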

[6] = NCI Yeast Anticancer Drug Screen. Data for the mlh1 rad18 strain (AID 175); conditions: S. cerevisiae mlh1 rad18 strain growth inhibition; at 50.0 µM; hits give high values
Procedure, shortened: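 Growth inhibition of the yeast strain was measured after compound exposure and expressed relative to vehicle-treated controls. The strain carries defined defects in DNA damage repair.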

Row | Structure (SMILES) | growth inhibition [1] | growth inhibition [2] | growth inhibition [3] | growth inhibition [4] | growth inhibition [5] | growth inhibition [6]
1 | Ic1ccc2c[n+]3ccccc3cc2c1 | -11.7% (inactive) | 25.9% (inactive) | 8.85% (inactive) | -29.8% (inactive) | 1.75% (inactive) | -3.95% (inactive)
2 | C=C1C(=O)OC2/C=C(\C)C(O)C/C=C(/C)C(OC(=O)/C(C)=C\C)C(O)C12 (stereo not drawn) | 13.9% (inactive) | -17.8% (inactive) | 7.2% (inactive) | 5.6% (inactive) | -12.8% (inactive) | 11.8% (inactive)
3 | O=C1Nc2ccccc2C2Cc3c([nH]c4ccccc34)CC12 (stereo not drawn) | 47% (inactive) | 20.1% (inactive) | 3.8% (inactive) | 31.1% (inactive) | 7.4% (inactive) | 20.9% (inactive)
4 | O=[N+]([O-])c1ccc(OC(=S)Oc2ccc([N+](=O)[O-])cc2)cc1 | 3.45% (inactive) | -16.7% (inactive) | 2.9% (inactive) | -4.4% (inactive) | -0.05% (inactive) | 1.8% (inactive)
5 | Cc1cc(Cl)c(O)c(-c2cc(-c3ccc([N+](=O)[O-])cc3)c3c(N)[nH]c(=O)nc3n2)c1 | 44.1% (inactive) | -4.65% (inactive) | 35.5% (inactive) | 6.2% (inactive) | 19.6% (inactive) | 38% (inactive)
6 | C=CC1(c2ccc3ccccc3c2)OCC(CC)(CC)CO1 | -18.1% (inactive) | 7.15% (inactive) | -3.6% (inactive) | -4.7% (inactive) | 7.75% (inactive) | 21.5% (inactive)
7 | Oc1ccc(N2CCOCC2)cc1 | 0.45% (inactive) | 16.8% (inactive) | 3.05% (inactive) | -32% (inactive) | 25.6% (inactive) | 8.5% (inactive)
8 | C=CCC(O)c1ccc2c(c1)OCO2 (stereo not drawn) | -1% (inactive) | 13.3% (inactive) | -9.8% (inactive) | -40% (inactive) | -4.25% (inactive) | 10.1% (inactive)
9 | CCCCN1C(=O)c2ccccc2C1=O | 5.55% (inactive) | -10.7% (inactive) | 27.2% (inactive) | 7.9% (inactive) | 9.45% (inactive) | 13.4% (inactive)
10 | COc1cc(/C=C2/C(=O)N(c3ccccc3)N=C2C)cc(OC)c1OC | 12.6% (inactive) | -3.4% (inactive) | 24.1% (inactive) | 2.5% (inactive) | 11.6% (inactive) | 17.9% (inactive)
11 | CCn1c(=O)c2[nH]c(Br)nc2n(CC)c1=O | 1.95% (inactive) | -0.6% (inactive) | 5.95% (inactive) | -6.85% (inactive) | 0.3% (inactive) | -9.45% (inactive)
12 | CC1(C)CC(=O)C(/C=N/C(=S)NCc2ccccc2)=C(O)C1 | -35.4% (inactive) | -49.1% (inactive) | -16% (inactive) | 14.4% (inactive) | -2.45% (inactive) | -20.8% (inactive)
13 | CCCC(=O)c1ccccc1 | 35.5% (inactive) | 3% (inactive) | 19.9% (inactive) | 15% (inactive) | 26.1% (inactive) | 21.9% (inactive)
14 | O=C(O)c1ccccc1C(=O)OCc1ccccc1 | -0.15% (inactive) | 16.1% (inactive) | 6.25% (inactive) | -11.2% (inactive) | 8.25% (inactive) | 11.9% (inactive)
15 | O=C(O)CCCC(=O)c1ccccc1 | 5% (inactive) | -8.65% (inactive) | 4.85% (inactive) | -9.05% (inactive) | -5.9% (inactive) | 20.1% (inactive)
16 | O=C(O)CC1=C(c2ccccc2)C(O)(c2ccccc2)CC1=O (stereo not drawn) | 4.75% (inactive) | 15.3% (inactive) | 7.05% (inactive) | -27.9% (inactive) | 11.2% (inactive) | -11.1% (inactive)
17 | CCOC(=O)NC(C#N)=C(Cl)Cl | 37.5% (inactive) | 47% (inactive) | 49% (inactive) | 14.1% (inactive) | 38.5% (inactive) | 43.6% (inactive)
18 | CCOC(=O)c1nc(SC)sc1NC(=O)c1ccc(OC)cc1 | 12.8% (inactive) | -7.3% (inactive) | 13.1% (inactive) | 6.2% (inactive) | 17.7% (inactive) | -4.65% (inactive)
19 | CCC(=O)C(=O)c1ccccc1 | -12.9% (inactive) | -6.5% (inactive) | -0.4% (inactive) | -2.35% (inactive) | -1.05% (inactive) | 3.2% (inactive)

Row | Structure (SMILES) | growth inhibition [1] | growth inhibition [2] | growth inhibition [3] | growth inhibition [4] | growth inhibition [5] | growth inhibition [6]
20 | CC[P+](C)(Cc1ccccc1)c1ccccc1 (stereo not drawn) | -0.75% (inactive) | 1.6% (inactive) | 22.1% (inactive) | -3.25% (inactive) | 9.45% (inactive) | 21.3% (inactive)
21 | O=C1COCC(=O)N1 | 7.35% (inactive) | -22% (inactive) | 8.85% (inactive) | -1.95% (inactive) | 0.05% (inactive) | -0.2% (inactive)
22 | O=C1CC(c2ccccc2)Oc2ccccc21 (stereo not drawn) | -24.5% (inactive) | -58.1% (inactive) | -16.8% (inactive) | 8.2% (inactive) | -25.2% (inactive) | -24.1% (inactive)
23 | COc1cccc2c1C(=N)c1c(O)c3c(c(O)c1C2=O)C[C@@](O)(C(C)=O)C[C@@H]3OC1CC(N)C(O)C(C)O1 (stereo partly drawn) | 42.5% (inactive) | -26.1% (inactive) | -11.7% (inactive) | 34.2% (inactive) | -4.35% (inactive) | 13.9% (inactive)
24 | O=C(Cc1cc2ccccc2[nH]c1=O)Nc1ccccc1 | 9.55% (inactive) | -7.2% (inactive) | 6.75% (inactive) | -27% (inactive) | -2.2% (inactive) | -5.55% (inactive)
25 | COc1cc([N+](=O)[O-])c(C=O)c(C(=O)O)c1OC | 6.5% (inactive) | -1.85% (inactive) | -10.3% (inactive) | 13.7% (inactive) | 1.75% (inactive) | 4.9% (inactive)
26 | C/C(O)=C(/C=N/C(N)=S)C(N)=O | -3.05% (inactive) | 14.2% (inactive) | 7.1% (inactive) | 22% (inactive) | 10.2% (inactive) | 15.5% (inactive)
27 | CN(C)CCCN1c2ccccc2Sc2cnccc21 | 7.6% (inactive) | -8.2% (inactive) | -0.2% (inactive) | -0.05% (inactive) | -1.45% (inactive) | 15.3% (inactive)
28 | CC(C)=NOCCC#N | 22.5% (inactive) | -0.05% (inactive) | -4.8% (inactive) | -16.6% (inactive) | 8.35% (inactive) | -14.3% (inactive)
29 | CSC(/C=C/c1ccccc1)=Nc1ccccc1 | 3.2% (inactive) | 11.9% (inactive) | -0.9% (inactive) | -21.6% (inactive) | 23.6% (inactive) | 15% (inactive)
30 | O=C1OC(/C=C/c2ccccc2)C(=O)C1=O (stereo not drawn) | -4% (inactive) | -4.55% (inactive) | -3.9% (inactive) | 25.4% (inactive) | -9.75% (inactive) | -9.95% (inactive)
31 | S=c1nc[nH]c2c1cnn2-c1ccccc1 | 5.6% (inactive) | 19.6% (inactive) | 54.4% (inactive) | -13.2% (inactive) | -7.3% (inactive) | 40.2% (inactive)
32 | Cc1cccc(NC(=O)COc2ccc(Cl)cc2C)c1 | 8.35% (inactive) | 4.4% (inactive) | 9.55% (inactive) | 39.5% (inactive) | 0.4% (inactive) | -0.2% (inactive)
33 | Cn1cnc(=S)c2ccccc21 | -11% (inactive) | -12.8% (inactive) | -18.3% (inactive) | -6.05% (inactive) | 0.8% (inactive) | -29.1% (inactive)
34 | O=C1c2ccccc2C(=O)c2c(O)c(Cc3ccccc3)cc(O)c21 | 4.75% (inactive) | 11.9% (inactive) | 2.2% (inactive) | 14.5% (inactive) | 10.2% (inactive) | 4% (inactive)
35 | CCCOC(=O)Nc1cccc(C)c1 | 17.7% (inactive) | -5.65% (inactive) | -15.7% (inactive) | 0.4% (inactive) | 3% (inactive) | 8.95% (inactive)
36 | O=C(NP(=O)(O)NC(Cc1ccccc1)C(=O)O)OCc1ccccc1 (stereo not drawn) | -7.45% (inactive) | -6.65% (inactive) | 4.1% (inactive) | -18.9% (inactive) | 1.8% (inactive) | -12.2% (inactive)
37 | C=C1CN=C(Nc2ccc(F)cc2F)S1 | -0.15% (inactive) | 7.3% (inactive) | -14.6% (inactive) | 8.15% (inactive) | 1.75% (inactive) | 2.65% (inactive)
38 | CCCCCCCCCCCCCCCCCC[N+]1(C)CCOCC1 | 99.2% (active) | 99.5% (active) | 99.1% (active) | 98.7% (active) | 99.2% (active) | 99.5% (active)
